# Source: PubChem (The Scripps Research Institute Molecular Screening Center)
# The full list was thinned out, with hits kept by preference.
# TbREL1 primary = TbREL1 inhibition, primary screen. P86926. TbREL1 RNA ligation, FRET fluorescence. actives 0.49% (n = 89,000). inhibition, % at 9.66 µM. AID 1117264;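 active means inhibition above the mean inhibition across all screened compounds plus 3 SD, cut at about 11% in these data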;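 further: 0% = plate median of test wells and 100% = NSC42067 control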
# Target sequence (P86926 whole entry, looked up): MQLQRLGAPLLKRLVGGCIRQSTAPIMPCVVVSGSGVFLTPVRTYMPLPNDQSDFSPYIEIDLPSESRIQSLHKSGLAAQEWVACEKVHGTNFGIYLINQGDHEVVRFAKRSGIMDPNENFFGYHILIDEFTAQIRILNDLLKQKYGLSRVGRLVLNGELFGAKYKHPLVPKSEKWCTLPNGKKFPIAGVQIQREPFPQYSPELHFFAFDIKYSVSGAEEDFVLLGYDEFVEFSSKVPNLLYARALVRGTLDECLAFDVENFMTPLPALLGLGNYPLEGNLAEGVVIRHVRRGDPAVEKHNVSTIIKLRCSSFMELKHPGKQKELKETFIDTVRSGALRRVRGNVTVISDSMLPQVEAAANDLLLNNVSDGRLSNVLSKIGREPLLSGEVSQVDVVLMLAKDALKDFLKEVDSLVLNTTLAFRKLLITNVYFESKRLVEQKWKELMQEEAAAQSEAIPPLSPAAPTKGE
# An asterisk follows results filed as active.
SMILES,TbREL1 primary
N#C/C(=C/c1cccc(O)c1)C(=O)NCc1ccc(Cl)cc1,4
COc1ccccc1NS(=O)(=O)c1cccc(C(=O)NCc2ccccn2)c1,2
O=C(CCN1CCCCCC1)Nc1cccc(Cl)c1,2
COc1cc(NC(=O)C2CCN(c3nnc(-n4cccc4)s3)CC2)cc(OC)c1,-3
CC(=O)c1ccc(N2CCN(S(=O)(=O)c3ccc4c(c3)C(Cl)(Cl)C(=O)N4)CC2)cc1,11*
CCN(CC)C(=O)Cn1nc(Cc2ccncc2)c2ccccc2c1=O,-1
Cc1nc(S/C(=C\c2ccc(OCc3ccccc3Cl)cc2)C(=O)O)n[nH]1,0
O=C(NCC(c1ccccc1)c1ccccc1)[C@H](Cc1ccccc1)NC1(C(=O)NC2CCCCC2)CCC1,-3
COc1ccc(C(=O)N2CCn3c2nc2ccccc23)cc1,0
C(/C=C\c1ccco1)=NN1CCN(Cc2cccc3ccccc23)CC1,-4
CCn1c(=O)n2n(c1=O)[C@]1(C=C(C)C2)CN(Cc2ccc(OC)cc2OC)C(NC(=O)c2ccccc2)=N1,-5
CCCCCc1ccc(NC(=O)O[C@@H]2CC[C@@]34CCCN3C(=O)CCC[C@H]4C2)cc1,-3
Fc1ccc(-c2n[nH]c(=S)n2N=Cc2cccc(OCc3ccccc3)c2)cc1,-4
CN1CC(=O)N2[C@@H](C[C@]3(c4c[nH]c5ccccc45)c4ccccc4N(S(=O)(=O)c4ccccc4)[C@H]23)C1=O,0
CC1CCN(c2ccc(C(=O)O)cc2NS(=O)(=O)c2ccc(C(C)(C)C)cc2)CC1,-1
Cc1ccc(S(=O)(=O)NCC2CN(S(=O)(=O)c3ccc(C)cc3)c3ccccc3C(=O)N2c2ccc(F)cc2)cc1 (stereo not drawn),-4
Oc1ccc(/C=N/N(Cc2ccccc2)c2ccccc2)c(O)c1O,-4
Oc1ccc(-c2ccccc2F)c2cccnc12,-4
Cc1ccc(CNc2ccc3nnc(-c4ccccc4)n3n2)cc1,11*
CCCCC(=O)OCC(=O)Nc1ccc(OC(F)F)cc1,-1
O=S1(=O)c2ccc(N3CCC[C@H]3CO)cc2OCCCN1C1CC1,-4
Cc1ccc(S(=O)(=O)N2CCCC(C(=O)NCCN3CCC(Cc4ccccc4)CC3)C2)cc1 (stereo not drawn),9
CC(C)C[C@H](NC(C)(C)C(=O)NC1CCCCC1)C(=O)NCCc1c[nH]c2ccccc12,1
O=C(CN(CCc1ccccc1)S(=O)(=O)c1ccc(F)cc1)N1CCOCC1,1
CCCCNS(=O)(=O)/C=C/c1cc2c(cc1CNC(=O)OC(C)(C)C)OCO2,8
SMILES,TbREL1 primary
CCC(C)NC(=O)C1CCN(S(=O)(=O)c2cccnc2)CC1 (stereo not drawn),2
COC(=O)c1ccc(Cn2ccc3ccc(-c4ccc5ccn(C(=O)c6cccc(OC)c6)c5c4)cc32)cc1,0
C#CCOCCOCCOCCNc1nc(N2CCN(C(=O)CCCCCCCCCCNC(=O)[C@H](CCCCN)n3cc(CCO)nn3)CC2)nc(N2CCN(C(=O)CCCCCCCCCCNC(=O)[C@H](CCCCN)n3cc(CCCC(=O)O)nn3)CC2)n1,12*
CN(C)c1ncc(C2=C(Cl)C(=O)C(N3CCCC3)=C(Cl)C2=O)s1,69*
O=C1C(C=NCc2cccnc2)=C(O)c2ccccc21,2
O=C(CCn1nnc(-c2cccs2)n1)NCc1ccco1,-1
COc1ccccc1CNC(=O)CCC(=O)Nc1nnc(C(C)C)s1,-2
COc1ccc2c(c1)CCCN2C(=O)C1CCCN(S(=O)(=O)c2ccc(Br)s2)C1 (stereo not drawn),-4
CCCOc1ccc(C(F)(F)F)cc1NC(=O)CN1C(=O)C(=O)N(CC)C1=O,0
CCCCCC(=O)NC1CCCCN(Cc2ccc(Cl)cc2)C1=O (stereo not drawn),-1
CC(C)CNC(=O)COC(=O)c1c2c(nc3ccccc13)/C(=C\c1cccs1)CC2,-4
O=C1CC(=O)N(Cc2ccco2)C(=O)N1,70*
COC(=O)C1=C(C)N(Cc2ccc(F)cc2)C(=S)NC1c1ccc(F)cc1 (stereo not drawn),-1
COc1ccc(Nc2nc(NCc3ccco3)nc(N)c2[N+](=O)[O-])cc1,0
COC(=O)CSc1nnc(-c2ccc(NS(=O)(=O)c3ccc(Cl)s3)cc2)o1,-2
O=C(CNCc1ccccc1[N+](=O)[O-])N1CCC2(CC1)OCCO2,-3
c1cnc(SCC2CCCCC2)c(-c2nc3ccccc3[nH]2)c1,1
Cc1ccccc1OCC(O)CNC1CCC(NCC(O)COc2ccccc2C)CC1 (stereo not drawn),17*
COc1ccc(C(c2ccc(OC)cc2)N2CCN(C(=O)c3noc(C)c3[N+](=O)[O-])CC2)cc1,1
NCCN1CCN(S(=O)(=O)c2ccc3c(c2)CCN3C(=O)C2CCC2)CC1,0
CC1CN(Cc2cc(=O)n3ccsc3n2)CC(C)O1 (stereo not drawn),1
COc1ccc(CN2C(=O)c3ccnn3CC2(C)c2nnnn2-c2c(C)cccc2C)cc1 (stereo not drawn),-1
CCC(C)n1c(NC(=O)c2ccccc2)c(C#N)c2nc3ccccc3nc21 (stereo not drawn),12*
COc1cc(-n2c(C)nc3cc(C(=O)N4CCCC4)ccc32)cc(OC)c1OC,0
O=C(Nc1ccc(Oc2ccccc2)cc1)C1CCCN1S(=O)(=O)c1cccc2cccnc12 (stereo not drawn),6
SMILES,TbREL1 primary
CC(COc1ccc(C#N)cc1)CN1CCC(C(O)(c2ccccc2)c2ccccc2)CC1 (stereo not drawn),6
C/C(=N\Nc1ccc(Cl)c(C(=O)O)c1)c1cccc([N+](=O)[O-])c1,2
O=C(Nc1nnc(-c2ccc(Cl)cc2)o1)NC1CCCCC1,-1
CCCOc1ccc(F)cc1-c1cc(C(=O)Nc2ccc(OC)c(OC)c2)[nH]n1,16*
O=c1c(OC2OC(CO)C(O)C(O)C2O)c(-c2ccc(O)c(O)c2)oc2cc(O)cc(O)c12 (stereo not drawn),92*
O=C(c1ccc(Br)o1)N1CCN(Cc2ccc3c(c2)OCO3)CC1,27*
CC(C)C[C@H](NC(=O)c1[nH]cnc1C(=O)N[C@@H](Cc1ccccc1)C(=O)OCc1ccccc1)C(=O)OCc1ccccc1,0
Cc1ccc2nc(-c3ccc(NC(=O)CSc4nnc(-c5ccccc5)n4Cc4ccco4)cc3)sc2c1,-2
N#Cc1c(Cl)c(Cl)c2nnc(-c3ccc(Br)cc3)n2c1Cl,16*
CC1(C)Oc2ccc(C(=O)N3CCCC3)cc2NC1=O,0
CCCCCCCCCn1cc(C(C)=O)c(=O)[nH]c1=O,19*
COc1cc2c(cc1NC(=O)CSc1nnc(COc3ccccc3)n1Cc1ccco1)oc1ccccc12,2
COc1cccc(C(=O)Nc2ccc(F)c(F)c2F)c1,2
Cc1nc2c(C(=O)N3CCCC3)cnn2c(C)c1Cc1c(F)cccc1Cl,7
CC(C)(N[C@@H](Cc1c[nH]c2ccccc12)C(=O)NCC(c1ccccc1)c1ccccc1)C(=O)NC1CCCCC1,-4
O=C(Nc1ccccc1Oc1ccccc1)NC1CCCCN(Cc2ccc(Cl)cc2)C1=O (stereo not drawn),3
Oc1ccc(Cl)c2cccnc12,1
O=C(c1cc2ccccc2o1)N1CCN=C1SCc1cccc(F)c1,0
Cc1ccc(C)c(NC(=O)CN(C)C(=O)c2ccc(Cl)nc2)c1,11*
O=C(CCCCCN1C(=O)C2C3C=CC(C3)C2C1=O)Nc1ccc2ncccc2c1 (stereo not drawn),4
Cc1occc1C(=O)N/N=C/C(Br)=C/c1ccccc1,11*
